In the library only some 2.5% were active in any assay of this set; here they are far more common.
Measles CPE – protection of cells from measles virus; Measles virus-infected cells, CPE protection, absorbance; protection (pct of control), % at 4 µM; hit rate 1.5% among 140,000; AID 841; in the data active = protection mostly above about 24%, no sharp cut-off; inactive = mostly below about 26%
sEH act – increases human soluble epoxide hydrolase activity | activation, % at 2 µM | purified human sEH enzymatic activity, activator screen | P34913 | hit rate 0.04% among 91,000; in the data active = activation above about 37%
Target sequence (P34913 whole entry, looked up): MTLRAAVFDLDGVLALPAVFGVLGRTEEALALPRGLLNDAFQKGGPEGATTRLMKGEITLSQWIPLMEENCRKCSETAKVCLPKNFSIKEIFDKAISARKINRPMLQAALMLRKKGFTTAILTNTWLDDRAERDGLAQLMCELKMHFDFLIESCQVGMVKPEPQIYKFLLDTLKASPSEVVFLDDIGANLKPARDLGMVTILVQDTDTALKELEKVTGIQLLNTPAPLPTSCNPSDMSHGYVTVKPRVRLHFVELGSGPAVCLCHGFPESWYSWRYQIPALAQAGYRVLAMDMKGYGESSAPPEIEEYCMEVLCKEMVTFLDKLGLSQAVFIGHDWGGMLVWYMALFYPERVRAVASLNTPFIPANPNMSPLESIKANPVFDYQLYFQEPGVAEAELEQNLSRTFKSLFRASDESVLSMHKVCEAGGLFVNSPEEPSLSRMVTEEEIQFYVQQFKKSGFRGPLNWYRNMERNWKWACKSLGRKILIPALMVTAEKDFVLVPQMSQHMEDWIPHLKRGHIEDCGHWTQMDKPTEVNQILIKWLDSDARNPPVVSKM
MRP resist rev – MRP-mediated drug resistance reversal; hit rate 0.04% among 85,000; H69AR cells + 2 uM doxorubicin, CellTiter-Glo, 72 h; differential viability (reversal), % at 10 µM;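 active = viability drop by adding the cancer drug above about 55%, with treated viability meeting a 40% cutoff, limit read from the data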;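 note: larger differential means the compound sensitizes cells more to doxorubicin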
sEH inhibitor – soluble epoxide hydrolase (human) inhibition. P34913. recombinant human sEH enzymatic activity assay. inhibition, % at 2 µM. hit rate 0.34% among 91,000; in the data active = inhibition above about 80%
sdo1 growth – restores growth of sdo1-depleted yeast | S. cerevisiae sdo1-depleted JHY4D growth rescue, OD600 30 h; active compounds read high; pdr5 snq2 efflux-pump mutant strain | z-score at 10 µM | hit rate 0.21% among 140,000 | AID 817;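 active = z-score above 3 at both the 24 hr and the 30 hr optical density reads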
MRP-1 activ – MRP-1 activation | H69AR cells + doxorubicin, viability rescue, CellTiter-Glo | viability increase, % at 10 µM | hit rate 0.61% among 140,000;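 active = viability gain under doxorubicin at or above a set limit, the compound median plus 3 SD, cut at about 4.7% in these data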;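 note: MRP-1 overexpressing cells given doxorubicin 25 µM after compound pretreatment; 18-22 h compound pretreatment then 72 h with doxorubicin before readout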
SDO1 rescue DR – confirmation of growth rescue in SDO1-depleted yeast, bone marrow failure; hit rate 44% among 440; OD recovery (no concentration beside the values); shares compounds with sdo1 growth; S. cerevisiae JHY4D (SDO1-depleted) growth rescue, OD600, 30 h; active compounds read high; efflux-deficient strain, SNQ2 and PDR5 mutated;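 active = yeast growth recovered at 30 hours, either rising with dose fitted slope above 0.001 or with average optical density gain above 0.07, some results past the limit were not filed as active; inactive = growth falling with dose or no effect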
Large screens that a line does not name were inactive (follow-up assays come after a bar, where shown).

CCc1nnc(NC(=O)CSc2nnc(-c3ccc(O)cc3)n2-c2ccccc2)s1	none (no result: Measles CPE, sEH act, sEH inhibitor, sdo1 growth, MRP-1 activ)
CCOc1ccc(/C=N/NC(=O)c2c(C)n(C)c3ccc(OC)cc23)cc1	none (no result: sEH act, MRP resist rev, sEH inhibitor)
COC(=O)[C@@H](NC(=O)Nc1ccc(S(N)(=O)=O)cc1)C(C)C	Measles CPE 30.7 (no result: sEH act, MRP resist rev, sEH inhibitor)
COC(=O)c1c(NC(=O)c2c(-c3ccccc3Cl)noc2C)sc2c1CCC2	none
O=C(CSc1nnc(-c2ccco2)o1)c1ccccc1	none | SDO1 rescue DR inactive
CN(C)S(=O)(=O)c1ccc(Cl)c(NC(=O)CSc2nc3ccccc3c(=O)n2CCCN2CCOCC2)c1	none (no result: sEH act, MRP resist rev, sEH inhibitor)
C=CCn1c(COc2ccc(Cl)cc2)nnc1SCC(=O)N1CC(=O)Nc2ccccc21	MRP-1 activ 4.7
Cc1nc(CS(=O)(=O)c2ccccc2)cc(N2CCOCC2)n1	sdo1 growth 12 (no result: MRP resist rev) | SDO1 rescue DR 0.0688
Cc1cc(C(=O)CSc2n[nH]c(N)n2)c(C)n1-c1ccc2c(c1)OCO2	none (no result: sEH act, MRP resist rev, sEH inhibitor)
CCOC(=O)N1CCN(C(=O)C2CCN(Cc3nc(-c4ccccc4C)oc3C)CC2)CC1	Measles CPE 53 (no result: sEH act, sEH inhibitor)
CCC(=O)Nn1cnc2c(c1=O)C1(CCCCC1)Cc1ccccc1-2	none
Cc1cc(-c2ccccc2)n2nc(C)c(C#N)c2n1	sdo1 growth 12.3 | SDO1 rescue DR inactive
COc1ccc(N2CC(C(=O)NCCCN3CCOCC3)CC2=O)cc1 (stereo not given)	none | SDO1 rescue DR 0.0836
Cc1ccc(C(=O)COC(=O)c2ccc(Br)o2)cc1C	sdo1 growth 3.71 (no result: sEH act, sEH inhibitor) | SDO1 rescue DR 0.0812
CC(=O)N1CCN(c2ccc(NC(=O)c3ccc(C)cc3)cc2)CC1	none
COc1ccc(C2=NOC(C(=O)NCCCN3CCOCC3)C2)cc1 (stereo not given)	none
O=C(CN1C(=O)CCC1=O)c1ccc(-c2ccccc2)cc1	Measles CPE 33.0 (no result: sEH act, MRP resist rev, sEH inhibitor)
CCCCOc1cccc(/C=N/NC(=O)c2csc(C)c2C)c1	sEH inhibitor 82.1 (no result: MRP resist rev)
Cc1ccc(S(=O)(=O)N(C)C)cc1NC(=S)NC(=O)C12CC3CC(CC(C3)C1)C2	none (no result: sEH act, MRP resist rev, sEH inhibitor)
CS(=O)(=O)N1CCN(C(=O)c2csc3ccccc23)CC1	Measles CPE 61.3
O=C(Nc1ccccc1)Nc1cc(Cl)cc(Cl)c1	Measles CPE 63.1
CN1CCN(Cc2nc3c(c(=O)n(C)c(=O)n3C)n2CCCc2ccccc2)CC1	sdo1 growth 11.3 (no result: MRP resist rev) | SDO1 rescue DR 0.129
O=C(CSc1nnc(-c2ccco2)o1)c1ccc(F)c(F)c1	none
COC(=O)CSc1ncnc2c1cnn2Cc1ccccc1	none (no result: MRP resist rev)
CN(C)c1ccc(/C=[N+](\[O-])C2N(c3ccccc3)C(=S)SC2(C)C)cc1 (stereo not given)	sdo1 growth 7.89 (no result: sEH act, MRP resist rev, sEH inhibitor) | SDO1 rescue DR inactive
COC(=O)C(C)N(C(=O)c1cccc(Cl)c1)c1c(C)cccc1C (stereo not given)	sdo1 growth 5.56 | SDO1 rescue DR inactive
COc1ccc(-n2nnnc2/C=C\Nc2ccccc2C(=O)c2ccccc2)cc1	Measles CPE 31 (no result: MRP resist rev)
c1cnc(N2CCSCC2)nc1	sdo1 growth 8.91 | SDO1 rescue DR inactive
O=C(c1cc([N+](=O)[O-])ccc1N1CCCCC1)N1CCCCC1	none (no result: MRP resist rev)
Cc1nc2ccccc2c(=O)n1/N=C/c1cccnc1	sdo1 growth 3.06 | SDO1 rescue DR inactive
O=C(NC1CCCCC1)N1CCC(n2cnc3ccccc32)CC1	Measles CPE 76
O=C(NCc1ccc(N2CCCC2=O)cc1)NC1CCCCC1	sEH inhibitor 80.4
O=C(O)c1ccccc1C(=O)Nc1ccc(S(=O)(=O)NC2CCCCC2)cc1	none (no result: sEH act, MRP resist rev, sEH inhibitor)
COc1ccc(C2CC3(CC(C)(C)NC(SC)=N3)Oc3cc(O)cc(C)c32)cc1 (stereo not given)	none (no result: sEH act, MRP resist rev, sEH inhibitor)
CCOC(=O)C1=C(C)NC(=S)NC1/C=C/c1ccccc1 (stereo not given)	none (no result: sEH act, MRP resist rev, sEH inhibitor)
Cc1ccc(Cn2c(CN3CC(C)OC(C)C3)nc3c2c(=O)n(C)c(=O)n3C)cc1 (stereo not given)	sdo1 growth 8.78 | SDO1 rescue DR 0.0574
CC1(C)C(=O)OC(c2ccccc2)C2(CCCC2)C1=O (stereo not given)	sdo1 growth 3.24 | SDO1 rescue DR inactive
COc1ccc(C(=O)CSc2nnc(Cc3ccccc3)o2)cc1	sdo1 growth 6.99 (no result: sEH act, sEH inhibitor) | SDO1 rescue DR inactive
CC(=O)N1CCc2cc(S(=O)(=O)NC(CC(C)C)C(=O)Nc3ccc4c(c3)OCCO4)ccc21 (stereo not given)	none (no result: sEH act, sEH inhibitor)
O=C(NN1C(=O)c2ccccc2C1=O)C1C2CCCCC21 (stereo not given)	none (no result: sEH act, MRP resist rev, sEH inhibitor)
CC1CC(C)CN(C(=O)c2ccc3c(=O)n(Cc4ccc5c(c4)OCO5)c(=S)[nH]c3c2)C1 (stereo not given)	sEH inhibitor 85
Cn1c(=O)c2c(nc(CN3CCOCC3)n2CCCc2ccccc2)n(C)c1=O	none

Source: PubChem (several laboratories)
